Screening results (PubChem BioAssay)
Shown are actives, neighbours in structure and some others; about 3.3% of the full set was active somewhere.
Smad3 inh = Smad3 (human) transcription factor binding inhibition; actives 0.29% (n = 88,000); TR-FRET Smad3/Dy647-FoxH1 peptide binding, europium anti-His; P84022; inhibition, % at 25 µM;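 active = compounds that reduce the energy-transfer binding signal between the protein and its labelled peptide by more than half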;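 also: 0% = Smad3 plus labelled peptide maximal FRET and 100% = peptide-only background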
ERa SRC1 pot = ER-alpha (human) coactivator binding potentiation | actives 1.3% (n = 86,000) | TR-FRET ERalpha-LBD/SRC-Cy5 coactivator binding, 2 h; 100 = basal binding, no effect | AID 639 | coactivator binding (% of control), % at 25.6 µM; in the data active = activity above about 200%;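 also: binding measured in presence of low estradiol as agonist stimulus; 0% = peptide alone without receptor and 100% = receptor with peptide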
ERb SRC1 inh = blocks coactivator binding to human estrogen receptor beta. actives 1.3% (n = 86,000). TR-FRET ER-beta LBD / SRC1-Cy5 peptide binding; receptor agonist-loaded with 1 µM estradiol. inhibition, % at 25.6 µM;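 active = compounds whose percent inhibition of the receptor-coactivator binding signal exceeds about 50% in the single-dose screen, limit read from the data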;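 also: 0% = receptor plus peptide wells without compound and 100% = peptide-only wells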
ERa coact inh = ER-alpha (human) coactivator binding inhibition. actives 1.7% (n = 86,000). inhibition, % at 25.6 µM. AID 629. TR-FRET ER-alpha LBD / SRC-1 peptide, estradiol-bound; in the data active = inhibition above about 50%;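 also: 0% = receptor plus peptide control and 100% = peptide only without receptor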
Candida biofilm = kills Candida albicans biofilms; inhibition, % at 6 µM; AID 834; C. albicans biofilm + clotrimazole, Alamar Blue; actives 0.14% (n = 85,000);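 active = inhibition above 20%; inactive = inhibition below 20%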;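 also: preformed 24 hr biofilms exposed to compound for 48 hr; 0% = biofilm without compound and 100% = blank killed by clotrimazole plus chlorhexidine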
FAK blocker = blocks human focal adhesion kinase activity | biochemical FAK kinase activity assay | inhibition, %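 (tested at 7 µM)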 | actives 0.84% (n = 97,000); in the data active = inhibition above about 19%;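 also: 0% = DMSO and 100% = reference compound high control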
Target sequence (Q05397 whole entry, looked up): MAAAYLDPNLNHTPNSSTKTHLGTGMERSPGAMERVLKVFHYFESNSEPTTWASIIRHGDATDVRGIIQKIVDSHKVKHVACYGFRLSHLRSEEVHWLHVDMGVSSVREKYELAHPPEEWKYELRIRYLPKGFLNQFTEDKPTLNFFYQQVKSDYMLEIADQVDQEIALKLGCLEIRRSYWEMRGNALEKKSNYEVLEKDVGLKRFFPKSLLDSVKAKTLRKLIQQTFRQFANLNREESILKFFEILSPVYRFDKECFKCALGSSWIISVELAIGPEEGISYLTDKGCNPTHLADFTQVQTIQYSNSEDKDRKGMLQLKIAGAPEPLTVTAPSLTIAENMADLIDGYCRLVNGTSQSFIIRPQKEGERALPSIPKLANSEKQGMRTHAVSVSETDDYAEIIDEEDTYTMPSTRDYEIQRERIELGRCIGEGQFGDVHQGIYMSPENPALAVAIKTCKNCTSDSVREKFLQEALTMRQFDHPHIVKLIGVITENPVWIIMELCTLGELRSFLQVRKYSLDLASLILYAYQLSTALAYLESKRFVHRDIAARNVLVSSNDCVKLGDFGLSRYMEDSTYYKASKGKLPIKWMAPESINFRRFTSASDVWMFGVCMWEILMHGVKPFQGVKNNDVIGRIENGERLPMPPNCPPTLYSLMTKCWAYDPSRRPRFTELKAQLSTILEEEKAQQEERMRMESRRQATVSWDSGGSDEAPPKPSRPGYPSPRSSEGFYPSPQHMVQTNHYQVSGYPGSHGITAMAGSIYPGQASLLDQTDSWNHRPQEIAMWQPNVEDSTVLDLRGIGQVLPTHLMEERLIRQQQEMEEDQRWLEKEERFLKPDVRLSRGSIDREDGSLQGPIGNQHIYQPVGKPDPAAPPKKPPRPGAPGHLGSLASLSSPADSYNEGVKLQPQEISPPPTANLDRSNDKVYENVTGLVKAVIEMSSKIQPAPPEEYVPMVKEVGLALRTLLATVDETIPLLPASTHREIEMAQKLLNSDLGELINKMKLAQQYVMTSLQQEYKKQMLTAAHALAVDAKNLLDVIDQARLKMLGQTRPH
The depositor's hits bear a star; / = not tested or not shown; + = active, no number; [ ] = another dose, or the depositor's remark.

SMILES	Smad3 inh	ERa SRC1 pot	ERb SRC1 inh	ERa coact inh	Candida biofilm	FAK blocker
COc1ccc(Br)cc1/C=c1\sc2nc(-c3ccco3)nn2c1=O	/	/	/	/	3	/
Cc1cccc(S(=O)(=O)c2c(N)n(/N=C/c3ccco3)c3nc4ccccc4nc23)c1	11	253*	10	1	9	4
Nc1[nH]c(=O)nc2c1ncn2[C@H]1O[C@H](CO)[C@@H](O)[C@@H]1O	-6	/	/	/	/	/
CCN(CC)c1ccc(/C=c2/sc3nnc(-c4ccccc4C)n3c2=O)cc1	12	413*[fluorescence artefact?]	28	41	3	1
CSc1nnc(-c2sc3cc(C(F)(F)F)cnc3c2-c2cccnc2)n1C	-14	102	-8	3	54*	1
COc1cccc(NS(=O)(=O)c2nc3nc(C)cc(C)n3n2)c1	10	103	-8	-2	8	4
O=C(Nc1ccc(-c2nc3ccccc3o2)cc1)c1cccnc1	10	101	-6	-3	4	-2
CCOc1ccc2cc(C#N)c(SCC(=O)N3CCC(C)CC3)nc2c1	-2	337*[fluorescence artefact?]	26	7	3	-6
CCCCn1c(=O)[nH]c(=O)c2c1nc(-c1ccc(-c3ccccc3Br)o1)n2CCOC	1	64	-3	16	-5	-6
CCCC(=O)Nc1ccc(-c2nc3cc(C)c(C)cc3o2)cc1	5	168	43	69*[fluorescence artefact?]	-1	8
CSC1=N/C(=C\c2ccc(Br)o2)C(=O)S1	8	34	72*	69*	6	8
Cc1ccc(Nc2cc(C)nc(-c3ccccc3O)n2)cc1	-11	96	8	14	6	3
COc1cc(-c2nc(-c3ccc(NC(=O)c4ccc(Br)o4)cc3)no2)cc(OC)c1OC	-10	227*[fluorescence artefact?]	33	72*[fluorescence artefact?]	2	12
CCOC(=O)C1Cc2ccccc2CN1 (centres undefined)	14	102	57*[fluorescence artefact?]	-5	0	7
CCCc1cc2c(=O)c(-c3ccccn3)coc2cc1OC	0	+[fluorescence artefact?]	7	9	4	0
O=C(NCC(=O)N(Cc1cccs1)C(C(=O)NC1CCCC1)c1ccncc1)c1ccco1 (centres undefined)	17	75	9	99*[fluorescence artefact?]	3	-1
O=C1CCCc2c1[nH]c1ccccc21	10	84	11	14	2	6
Cc1occc1C(=O)Nc1ccccc1NC(=O)c1ccoc1C	6	116	55*	58*	5	0
CC(C)(C)OCC(NC(=O)C(CC(N)=O)NC(=O)OC(C)(C)C)C(=O)OC(C)(C)C (centres undefined)	-5	100	-1	-2	-3	/
C/C(=N\NC1=NCCN1)c1cn(C2=NCCN2)nc1C	93*	/	/	/	/	/
COc1ccccc1-c1noc(-c2cc(OC)c(OC)c(OC)c2)n1	12	98	-6	-15	9	-1
O=C1C(c2ccncc2)=C(O)c2ccccc21	4	104	1	0	2	15
CCCCN1CCc2c([nH]c3c(C)cccc23)C1=O	3	587*[fluorescence artefact?]	-10	-9	3	/
O=c1c2c3nc4ccccc4nc3n(-c3ccc4c(c3)OCCO4)c2ncn1CC1CCCO1 (centres undefined)	10	42	39	69*	5	/
Cc1ccccc1Nc1nc(N)nc(CSc2nc3ccccc3c(=O)n2C)n1	2	108	-9	78*	2	1
SMILES	Smad3 inh	ERa SRC1 pot	ERb SRC1 inh	ERa coact inh	Candida biofilm	FAK blocker
Cc1cc(SCC(=O)Nc2ccccc2)nc(C)n1	25	112	-2	72*[fluorescence artefact?]	13	-4
Cc1c(NC(=O)c2ccc3c(c2)OCO3)cccc1-c1nc2ccccc2o1	10	126	-2	-3	3	3
CCCCc1nc(S(=O)(=O)c2ccc(Cl)cc2)c(N2CCOCC2)o1	-7	98	-5	-22	6	-1
NC(=O)C1(N2CCCCC2)CCN(c2nc(-c3ccc(Br)cc3)cs2)CC1	-5	108	24	71*	2	6
COC(=O)c1ccc(CSc2nc3ccccc3[nH]2)o1	3	101	-4	0	6	2
CNc1ccc(Br)cc(C(=O)/C=C/c2ccc3c(c2)OCO3)c1=O	/	/	/	/	/	14
O=c1[nH]c2c(s1)C(c1ccc(O)cc1)C1C3CCC(C3)C1S2 (centres undefined)	5	13	49	70*	9	-3
CCN(CC)CCOc1nc(C)nc2c1oc1ccccc12	1	113	-3	-3	-6	-3
C[C@]12CC[C@H]3C(=CCc4cc(O)ccc43)[C@@H]1CCC2=O	-1	206*	13	16	8	/
Cc1cccc2cc(CN(CCc3ccccc3)C(=O)N3CCOCC3)c3nnnn3c12	-5	160	0	14	-4	0
